Numbering of substitutions follows the chain as printed.

The results in this text go back to paper PMC11006913.

Holding throughout (assay): PBM; 200 nM protein, PBS
Holding throughout (conditions): dsDNA, one strand shown

Assay [1] deals with T1, PAX4 (Homo sapiens, UniProt O43316 9-242, R200K).
T1 sequence: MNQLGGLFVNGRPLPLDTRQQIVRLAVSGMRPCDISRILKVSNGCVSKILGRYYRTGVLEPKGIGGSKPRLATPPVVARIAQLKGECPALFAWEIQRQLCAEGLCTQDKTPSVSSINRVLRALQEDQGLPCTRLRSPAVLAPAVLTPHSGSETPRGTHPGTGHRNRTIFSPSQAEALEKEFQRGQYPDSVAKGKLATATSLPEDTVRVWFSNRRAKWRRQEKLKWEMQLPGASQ

Assay [2] deals with T2, PAX4 (Homo sapiens, UniProt O43316 9-242).
T2 sequence: T1 sequence with K192R

Assay [3] deals with HOXA2 (Homo sapiens, UniProt O43364 129-215, R185T).
The target in assay [4] is T3, PAX4 (Homo sapiens, UniProt O43316 9-242, R200Q).
T3 sequence: T1 sequence with K192Q

Assay [5] has as its target HOXA2 (Homo sapiens, UniProt O43364 129-215, R185K).
In assay [6] the target is T4, PAX4 (Homo sapiens, UniProt O43316 9-242, F177V).
T4 sequence: T1 sequence with F169V, K192R

The target in assay [7] is T5, PAX4 (Homo sapiens, UniProt O43316 9-242, F177Y).
T5 sequence: T1 sequence with F169Y, K192R

In assay [8] the target is T6, PAX4 (Homo sapiens, UniProt O43316 9-242, R227W).
T6 sequence: T1 sequence with K192R, R219W

Assay [9] concerns the target HOXA2 (Homo sapiens, UniProt O43364 129-215, Y150S).
Assay [10] addresses HOXA2 (Homo sapiens, UniProt O43364 129-215).
Assay [11] concerns the target ALX3 (Homo sapiens, UniProt O95076 139-225, N203Q).
Assay [12] concerns the target T7, NKX2-6 (Homo sapiens, UniProt A6NCS4 118-204).
T7 sequence: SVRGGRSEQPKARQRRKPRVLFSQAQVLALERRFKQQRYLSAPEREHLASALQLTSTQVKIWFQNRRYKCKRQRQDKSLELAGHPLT

Assay [13] deals with ALX3 (Homo sapiens, UniProt O95076 139-225).
Assay [14] concerns the target ALX3 (Homo sapiens, UniProt O95076 139-225, L168Q).
Assay [15] concerns the target T8, NKX2-6 (Homo sapiens, UniProt A6NCS4 118-204, F151L).
T8 sequence: T7 sequence with F34L

The target of assay [16] is ALX3 (Homo sapiens, UniProt O95076 139-225, L168V).
Assay [17] concerns the target ALX3 (Homo sapiens, UniProt O95076 139-225, N203S).
In assay [18] the target is PROP1 (Homo sapiens, UniProt O75360 56-141).
Assay [19] has as its target PROP1 (Homo sapiens, UniProt O75360 56-141, R99H).
Assay [20] concerns the target PROP1 (Homo sapiens, UniProt O75360 56-141, F88S).

HOXA2 (Homo sapiens, UniProt O43364 129-215, Y150S), sequence (O43364 129-215 Y150S): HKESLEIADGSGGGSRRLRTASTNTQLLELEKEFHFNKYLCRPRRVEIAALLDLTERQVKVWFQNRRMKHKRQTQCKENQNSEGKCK
HOXA2 (Homo sapiens, UniProt O43364 129-215, R185K), sequence (O43364 129-215 R185K): as the sequence (O43364 129-215 Y150S) above, with S22Y, R57K counted along it
HOXA2 (Homo sapiens, UniProt O43364 129-215), sequence (O43364 129-215): as the sequence (O43364 129-215 Y150S) above, with S22Y counted along it
HOXA2 (Homo sapiens, UniProt O43364 129-215, R185T), sequence (O43364 129-215 R185T): as the sequence (O43364 129-215 Y150S) above, with S22Y, R57T counted along it
ALX3 (Homo sapiens, UniProt O95076 139-225, L168Q), sequence (O95076 139-225 L168Q): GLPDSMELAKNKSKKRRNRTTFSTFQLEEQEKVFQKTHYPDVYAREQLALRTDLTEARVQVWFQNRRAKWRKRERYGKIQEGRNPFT
PROP1 (Homo sapiens, UniProt O75360 56-141), sequence (O75360 56-141): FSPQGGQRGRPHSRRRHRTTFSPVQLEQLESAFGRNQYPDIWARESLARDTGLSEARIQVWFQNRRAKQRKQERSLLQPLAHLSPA
ALX3 (Homo sapiens, UniProt O95076 139-225), sequence (O95076 139-225): as the sequence (O95076 139-225 L168Q) above, with Q30L counted along it
PROP1 (Homo sapiens, UniProt O75360 56-141, R99H), sequence (O75360 56-141 R99H): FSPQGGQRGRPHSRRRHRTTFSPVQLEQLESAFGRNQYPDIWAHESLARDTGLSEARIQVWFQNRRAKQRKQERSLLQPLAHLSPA
ALX3 (Homo sapiens, UniProt O95076 139-225, L168V), sequence (O95076 139-225 L168V): as the sequence (O95076 139-225 L168Q) above, with Q30V counted along it
ALX3 (Homo sapiens, UniProt O95076 139-225, N203Q), sequence (O95076 139-225 N203Q): as the sequence (O95076 139-225 L168Q) above, with Q30L, N65Q counted along it
ALX3 (Homo sapiens, UniProt O95076 139-225, N203S), sequence (O95076 139-225 N203S): as the sequence (O95076 139-225 L168Q) above, with Q30L, N65S counted along it
PROP1 (Homo sapiens, UniProt O75360 56-141, F88S), sequence (O75360 56-141 F88S): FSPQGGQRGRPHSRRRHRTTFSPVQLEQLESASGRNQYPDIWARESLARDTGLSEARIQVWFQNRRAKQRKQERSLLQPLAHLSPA

Turning to CGGGGCGC, the binding signal with PAX4 [1] was 9.09 upbm affinity estimate (log intensity, higher = more binding, comparable within an allelic series); with PAX4 [2], 9 upbm affinity estimate (log intensity, higher = more binding, comparable within an allelic series); in the assay with HOXA2 [3], 7.19 upbm affinity estimate (log intensity, higher = more binding, comparable within an allelic series); with PAX4 [4], 8.96 upbm affinity estimate (log intensity, higher = more binding, comparable within an allelic series); with HOXA2 [5], 9.85 upbm affinity estimate (log intensity, higher = more binding, comparable within an allelic series); with PAX4 [6], 8.91 upbm affinity estimate (log intensity, higher = more binding, comparable within an allelic series). The binding signal with PAX4 [7] was 9.04 upbm affinity estimate (log intensity, higher = more binding, comparable within an allelic series); with PAX4 [8] it was 9.06 upbm affinity estimate (log intensity, higher = more binding, comparable within an allelic series); with HOXA2 [9], 10.3 upbm affinity estimate (log intensity, higher = more binding, comparable within an allelic series); with HOXA2 [10], 7.21 upbm affinity estimate (log intensity, higher = more binding, comparable within an allelic series).

As for CGGTACCG, the binding signal is 9.38 upbm affinity estimate (log intensity, higher = more binding, comparable within an allelic series) in the assay with PAX4 [1]; 9.43 upbm affinity estimate (log intensity, higher = more binding, comparable within an allelic series) in the assay with PAX4 [2]; 7.62 upbm affinity estimate (log intensity, higher = more binding, comparable within an allelic series) with HOXA2 [3]; 7.72 upbm affinity estimate (log intensity, higher = more binding, comparable within an allelic series) in the assay with ALX3 [11]; 9.13 upbm affinity estimate (log intensity, higher = more binding, comparable within an allelic series) with NKX2-6 [12]; 9.37 upbm affinity estimate (log intensity, higher = more binding, comparable within an allelic series) with PAX4 [4]. In addition, the binding signal with HOXA2 [5] was 10.4 upbm affinity estimate (log intensity, higher = more binding, comparable within an allelic series); with PAX4 [6], 9.37 upbm affinity estimate (log intensity, higher = more binding, comparable within an allelic series); in the assay with ALX3 [13], 7.9 upbm affinity estimate (log intensity, higher = more binding, comparable within an allelic series); with PAX4 [7] it was 9.28 upbm affinity estimate (log intensity, higher = more binding, comparable within an allelic series); in the assay with ALX3 [14], 7.73 upbm affinity estimate (log intensity, higher = more binding, comparable within an allelic series); in the assay with NKX2-6 [15], 9.24 upbm affinity estimate (log intensity, higher = more binding, comparable within an allelic series). Also, the binding signal is 7.69 upbm affinity estimate (log intensity, higher = more binding, comparable within an allelic series) in the assay with ALX3 [16]; 9.32 upbm affinity estimate (log intensity, higher = more binding, comparable within an allelic series) with PAX4 [8]; 10.4 upbm affinity estimate (log intensity, higher = more binding, comparable within an allelic series) with HOXA2 [9]; 7.78 upbm affinity estimate (log intensity, higher = more binding, comparable within an allelic series) in the assay with ALX3 [17]; 7.54 upbm affinity estimate (log intensity, higher = more binding, comparable within an allelic series) with HOXA2 [10].

With CGACAGCG, the binding signal with PAX4 [1] is 9.45 upbm affinity estimate (log intensity, higher = more binding, comparable within an allelic series); with PAX4 [2], 9.39 upbm affinity estimate (log intensity, higher = more binding, comparable within an allelic series); in the assay with NKX2-6 [12], 9.49 upbm affinity estimate (log intensity, higher = more binding, comparable within an allelic series); with PAX4 [4] it was 9.48 upbm affinity estimate (log intensity, higher = more binding, comparable within an allelic series); in the assay with PAX4 [6] it was 9.36 upbm affinity estimate (log intensity, higher = more binding, comparable within an allelic series); with PAX4 [7], 9.33 upbm affinity estimate (log intensity, higher = more binding, comparable within an allelic series). Besides, the binding signal in the assay with NKX2-6 [15] was 9.32 upbm affinity estimate (log intensity, higher = more binding, comparable within an allelic series); in the assay with PAX4 [8], 9.44 upbm affinity estimate (log intensity, higher = more binding, comparable within an allelic series).

As for CACCGGCC, the binding signal is 9.22 upbm affinity estimate (log intensity, higher = more binding, comparable within an allelic series) in the assay with PAX4 [1]; 9.3 upbm affinity estimate (log intensity, higher = more binding, comparable within an allelic series) with PAX4 [2]; 9.31 upbm affinity estimate (log intensity, higher = more binding, comparable within an allelic series) in the assay with PAX4 [4]; 9.16 upbm affinity estimate (log intensity, higher = more binding, comparable within an allelic series) in the assay with PAX4 [6]; 9.17 upbm affinity estimate (log intensity, higher = more binding, comparable within an allelic series) with PAX4 [7]; 6.75 upbm affinity estimate (log intensity, higher = more binding, comparable within an allelic series) in the assay with PROP1 [18]. Besides, the binding signal in the assay with PROP1 [19] was 6.63 upbm affinity estimate (log intensity, higher = more binding, comparable within an allelic series); with PROP1 [20], 6.3 upbm affinity estimate (log intensity, higher = more binding, comparable within an allelic series); with PAX4 [8], 9.27 upbm affinity estimate (log intensity, higher = more binding, comparable within an allelic series).

For the sequence ACTAATTC, the binding signal is 11.6 upbm affinity estimate (log intensity, higher = more binding, comparable within an allelic series) with PAX4 [1]; 12.1 upbm affinity estimate (log intensity, higher = more binding, comparable within an allelic series) with PAX4 [2]; 11.8 upbm affinity estimate (log intensity, higher = more binding, comparable within an allelic series) with PAX4 [4]; 10.4 upbm affinity estimate (log intensity, higher = more binding, comparable within an allelic series) with PAX4 [6]; 10.9 upbm affinity estimate (log intensity, higher = more binding, comparable within an allelic series) in the assay with PAX4 [7]; 10.9 upbm affinity estimate (log intensity, higher = more binding, comparable within an allelic series) with PAX4 [8].

CGCGCGCC: the binding signal with PAX4 [1] was 9.3 upbm affinity estimate (log intensity, higher = more binding, comparable within an allelic series); with PAX4 [2], 9.28 upbm affinity estimate (log intensity, higher = more binding, comparable within an allelic series); in the assay with PAX4 [4], 9.36 upbm affinity estimate (log intensity, higher = more binding, comparable within an allelic series); with PAX4 [6] it was 9.21 upbm affinity estimate (log intensity, higher = more binding, comparable within an allelic series); in the assay with PAX4 [7], 9.31 upbm affinity estimate (log intensity, higher = more binding, comparable within an allelic series); in the assay with PAX4 [8] it was 9.28 upbm affinity estimate (log intensity, higher = more binding, comparable within an allelic series).

In the case of CAGCCGGG, the binding signal is 9.16 upbm affinity estimate (log intensity, higher = more binding, comparable within an allelic series) with PAX4 [1]; 9.21 upbm affinity estimate (log intensity, higher = more binding, comparable within an allelic series) in the assay with PAX4 [2]; 9.22 upbm affinity estimate (log intensity, higher = more binding, comparable within an allelic series) with PAX4 [4]; 9.02 upbm affinity estimate (log intensity, higher = more binding, comparable within an allelic series) with PAX4 [6]; 9.05 upbm affinity estimate (log intensity, higher = more binding, comparable within an allelic series) with PAX4 [7]; 9.17 upbm affinity estimate (log intensity, higher = more binding, comparable within an allelic series) with PAX4 [8].

Regarding ATACATAT, the binding signal in the assay with PAX4 [1] is 10.7 upbm affinity estimate (log intensity, higher = more binding, comparable within an allelic series); with PAX4 [2], 10.7 upbm affinity estimate (log intensity, higher = more binding, comparable within an allelic series); with PAX4 [4], 10.8 upbm affinity estimate (log intensity, higher = more binding, comparable within an allelic series); with PAX4 [6], 10.6 upbm affinity estimate (log intensity, higher = more binding, comparable within an allelic series); with PAX4 [7], 10.6 upbm affinity estimate (log intensity, higher = more binding, comparable within an allelic series); with PAX4 [8], 10.6 upbm affinity estimate (log intensity, higher = more binding, comparable within an allelic series).
